This passage reports potency estimated from few doses results from article PMC11062922 (Nature Chemical Biology, 2023).

Common to all, as to set-up: species or system human, MV4-11 + K-562 + COLO205 + SK-N-BE2 + OVCAR-8
For one test, the system named is CDK6. Conditions: read-out: apparent Kd, n = 1.
A further test relates to JAK1. The settings on record: read-out: apparent Kd, n = 1.
The test system of a further test is MAP4K1. The settings on record: read-out: apparent Kd, n = 1.
The test system of the next test is PRKCB. Conditions: read-out: apparent Kd, n = 1.
The subject of the next test is NQO2. Conditions: read-out: apparent Kd, compound concentrations: 100 nM and 1000 nM (sheet 'Samples'), n = 1.
The subject of the next test is CDC7. The settings on record: read-out: apparent Kd, n = 1.
A further test concerns CDK5. Conditions: read-out: apparent Kd, n = 1.
The next test relates to STK26. The settings on record: read-out: apparent Kd, compound concentrations: 100 nM and 1000 nM (sheet 'Samples'), n = 1.
In the next test the test system is IRAK4. The settings on record: read-out: apparent Kd; compound concentrations:100 nM and 1000 nM (sheet 'Samples'); n = 1.
The subject of the next test is JAK2. The settings on record: read-out: apparent Kd; compound concentrations: 100 nM and 1000 nM (sheet 'Samples'), CATDS: 1.8350594186084E-2; n = 1.
The next test deals with T1, DJA1.
T1 construct: gene DNAJA1
The settings on record: read-out: apparent Kd, compound concentrations: 100 nM and 1000 nM (sheet 'Samples'), n = 1.

In another test the test system is PIK3CA. The settings on record: read-out: apparent Kd, compound concentrations: 100 nM and 1000 nM (sheet 'Samples'), n = 1.
In another test the test system is NLK. Conditions: read-out: apparent Kd; compound concentrations: 100 nM and 1000 nM (sheet 'Samples'), CATDS: 0.11088369265314001; n = 1.
The test system of another test is MAP2K1. The settings on record: read-out: apparent Kd; compound concentrations:100 nM and 1000 nM (sheet 'Samples'); n = 1.
In the next test the test system is ATR. Conditions: read-out: apparent Kd; compound concentrations: 100 nM and 1000 nM (sheet 'Samples'), CATDS: 4.3166992032332097E-2; n = 1.
Setting [1] is: compound concentrations:100 nM and 1000 nM (sheet 'Samples').

The structures appear in SMILES notation. Like-named read-outs stand apart in the source and are kept apart here.

As to `CN[C@H](C#Cc1c(F)ccc2c1/C(=C/c1[nH]ccc1OC)C(=O)N2)CO.Cl` [RO0283049-001], the potency estimated from few doses in the test with CDK6 (compound concentrations: 100 nM and 1000 nM (sheet 'Samples'), CATDS: 1.9484263699736298E-2) was 2.15 µM; with JAK1 (compound concentrations: 100 nM and 1000 nM (sheet 'Samples'), CATDS: 9.7447783313560105E-2) it was 0.0497 µM; with MAP4K1 (compound concentrations: 100 nM and 1000 nM (sheet 'Samples'), CATDS: 2.1208459408743999E-2) it was 1.46 µM.

`CNCC1CCn2c(c(C3=C(c4cn(C)c5ccccc45)C(=O)NC3=O)c3ccccc32)C1` (stereo not shown) [RO0318676-000]: the potency estimated from few doses in the test on PRKCB (compound concentrations: 100 nM and 1000 nM (sheet 'Samples'), CATDS: 0.17130797334845299) was 0.0289 µM.

`COc1cc[nH]c1/C=C1\C(=O)Nc2ccc(F)c(I)c21` [RO0281567-000]: in the test on NQO2 (CATDS: 0.103820399985183), the potency estimated from few doses was 1.83 µM.

As to `Cn1cc(C2=C(c3c(S(C)=O)n(C)c4ccccc34)C(=O)NC2=O)c2ccccc21` (stereo not shown) [RO0317379-000], the potency estimated from few doses with NQO2 (CATDS: 0.10247036288978301) was 1.82 µM.

Regarding `NS(=O)(=O)c1ccc(NC=C2C(=O)Nc3ccc4ncsc4c32)cc1` [GW589933X], the potency estimated from few doses with CDC7 (compound concentrations: 100 nM and 1000 nM (sheet 'Samples'), CATDS: 1.6133442669584601E-2) is 2.2 µM; with CDK5 (compound concentrations: 100 nM and 1000 nM (sheet 'Samples'), CATDS: 3.21718775388454E-2) it was 0.288 µM; with CDK6 (compound concentrations: 100 nM and 1000 nM (sheet 'Samples'), CATDS: 2.1682770776227499E-2), 0.765 µM; in the test with MAP4K1 (compound concentrations: 100 nM and 1000 nM (sheet 'Samples'), CATDS: 1.8829734427402701E-2), 1.19 µM; in the test with STK26 (CATDS: 5.6823828903644298E-2), 0.0943 µM.

For `O=C1N=C(NCc2ccccc2Br)S/C1=C\c1ccc2ncccc2c1` [RO4506918-000], in the test on NQO2 (CATDS: 7.7702899171443504E-2), the potency estimated from few doses is 1.48 µM.

With `NS(=O)(=O)c1ccc(N/C=C2\C(=O)Nc3ccc4ncsc4c32)cc1` [GW297361X], the potency estimated from few doses in the test on CDC7 (compound concentrations: 100 nM and 1000 nM (sheet 'Samples'), CATDS: 3.3579769325783403E-2) was 1.33 µM; in the test with CDK5 (compound concentrations: 100 nM and 1000 nM (sheet 'Samples'), CATDS: 4.1634678032953398E-2), 0.772 µM; in the test on CDK6 (compound concentrations: 100 nM and 1000 nM (sheet 'Samples'), CATDS: 3.48419374837717E-2), 1.2 µM; with STK26 (CATDS: 3.6702057868443203E-2), 1.05 µM.

For the compound `COc1cc[nH]c1/C=C1\C(=O)Nc2ccc([N+](=O)[O-])c(N3CC[C@@H](O)C3)c21` [RO0504985-000], the potency estimated from few doses is 1.47 µM in the test with CDK5 (compound concentrations: 100 nM and 1000 nM (sheet 'Samples'), CATDS: 3.2036617578660199E-2); 1.13 µM with JAK1 (compound concentrations: 100 nM and 1000 nM (sheet 'Samples'), CATDS: 3.4351644402230902E-2).

On to `Nc1nccc(-c2ccc3c(N)n[nH]c3c2)n1` [GSK1034945A], for which the figures for the potency estimated from few doses in the test on CDC7 (setting [1]) and in the test on CDK6 (setting [1]) were 1.42 µM and 2.15 µM, respectively.

Take `COc1cc[nH]c1/C=C1\C(=O)Nc2ccc(F)c(C#C[C@@H](O)[C@@H](N)[C@@H](C)O)c21` [RO0283120-000]: the potency estimated from few doses is 1.07 µM with CDK5 (setting [1]), 1.14 µM with CDK6 (setting [1]), 0.468 µM in the test on JAK1 (setting [1]) and 1.06 µM in the test on MAP4K1 (setting [1]).

Regarding `O=C(Nc1n[nH]c2nc(-c3ccccc3O)ccc12)C1CC1` [SB-711880], the potency estimated from few doses in the test on IRAK4 is 0.958 µM.

`Cl.Cl.NCC(NC(=O)c1cc(-c2ccnc3[nH]ccc23)cs1)c1ccccc1.NCC(NC(=O)c1cc(-c2ccnc3[nH]ccc23)cs1)c1ccccc1` (stereo not shown) [GSK1229959A]: the potency estimated from few doses with JAK2 was 1.23 µM.

`CCn1c(-c2nonc2N)nc2cncc(C(=O)N3CC[C@H](N)C3)c21.Cl` [SB-772077-B]: the potency estimated from few doses in the test on PRKCB (setting [1]) was 0.752 µM.

Take `NS(=O)(=O)c1ccc(N/N=C2\C(=O)Nc3ccc4ncccc4c32)cc1` [GW305178X]: the potency estimated from few doses with CDK5 (compound concentrations: 100 nM and 1000 nM (sheet 'Samples'), CATDS: 5.4245718700327898E-2) was 0.776 µM; with STK26 (CATDS: 3.9228488204277198E-2), 2.19 µM.

Take `CN(C)c1ccc2c(c1)/C(=C/Nc1ccc(S(N)(=O)=O)cc1)C(=O)N2` [GW416469X]: the figures for the potency estimated from few doses with DJA1 (CATDS: 7.6568205350202298E-2), in the test on PIK3CA (CATDS: 0.16808925824439999) and with STK26 (CATDS: 7.4408225949633894E-2) were 1.42 µM, 0.245 µM and 1.55 µM, respectively.

On to `COc1ccc(Nc2nccc(NCCNC(=O)Nc3cc(C)ccc3C)n2)cc1` [GSK1379899A], for which the potency estimated from few doses in the test on DJA1 (CATDS: 4.7532524958751397E-2) was 1.32 µM; in the test on PIK3CA (CATDS: 0.114925337657843) it was 0.25 µM.

In the case of `NS(=O)(=O)c1cccc(-c2ccc3c(NC(=O)C4CC4)n[nH]c3c2)c1` [SB-741905], the potency estimated from few doses is 1.78 µM in the test on DJA1 (CATDS: 0.110749292558391), 1.78 µM in the test with NLK and 0.301 µM in the test with PIK3CA (CATDS: 0.24789463028651901).

For `CCn1c(-c2nonc2N)nc2cncc(Br)c21` [SB-738004], the potency estimated from few doses in the test on CDC7 (setting [1]) was 0.655 µM; in the test on PRKCB (setting [1]), 1.35 µM.

On to `Cc1occc1-c1nc(N)c(OC[C@@H](N)Cc2c[nH]c3ccccc23)cc1-c1cc2c(C)n[nH]c2cn1` [GSK1660450B], for which, in the test on PRKCB (setting [1]), the potency estimated from few doses is 0.126 µM.

In the case of `Cl.Nc1nc(-c2ccc3c(c2)C(=Cc2cc(Br)c(O)c(Br)c2)C(=O)N3)cs1` [GW407323A], the potency estimated from few doses in the test with CDC7 (compound concentrations: 100 nM and 1000 nM (sheet 'Samples'), CATDS: 3.34335879912959E-2) is 0.903 µM; in the test with CDK5 (compound concentrations: 100 nM and 1000 nM (sheet 'Samples'), CATDS: 3.2075067944878903E-2) it was 1.06 µM; in the test with NQO2 (CATDS: 3.5438928095243502E-2) it was 0.734 µM.

Regarding `Cn1cc(C=C2C(=O)Nc3cccnc32)c2ccccc21` [GW441756X], the potency estimated from few doses with JAK1 (compound concentrations: 100 nM and 1000 nM (sheet 'Samples'), CATDS: 0.22655128290916701) is 1.25 µM.

For `Nc1nc(-c2ccc3c(N)n[nH]c3c2)cc(N2CCCC(NC(=O)c3ccccc3)C2)n1` (stereo not shown) [GSK2286775B], the potency estimated from few doses in the test on CDK6 (setting [1]) was 1.51 µM; with MAP2K1 it was 1.83 µM.

Take `CCC(CC)(CC)n1cnc2c(N)ncnc21` [SKF-97620]: the potency estimated from few doses in the test on ATR was 0.432 µM; in the test with PIK3CA (CATDS: 0.13947400940733601) it was 0.0539 µM.

As for `O=C1N=C(NCCc2ccccc2F)S/C1=C\c1ccc2ncccc2c1` [RO4498483-000], the potency estimated from few doses in the test on PIK3CA (CATDS: 0.16167463298299301) was 0.268 µM.
